Screening results from PubChem BioAssay.
TRHR agonist: qHTS for Small Molecule Agonists and Allosteric Enhancers of Human TRH Receptor: Primary Screen for Agonists; Thyrotropin-releasing hormone receptor (Homo sapiens), P34981; activation, % at 2 µM; 360,000 compounds, 0.18% hits; TRHR cells, calcium flux fluo-8, FDSS agonist mode; AID 493084, 2011; note: 0% is about no effect
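In this calcium-flux screen, cells bearing human TRHR are dye-loaded with fluo-8, baselined for 10 cycles, then exposed to library compounds; positive kinetic calcium responses during the agonist phase mark hits, with TRH as control.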
TRHR PAM: qHTS for Small Molecule Agonists and Allosteric Enhancers of Human TRH Receptor: Primary Screen for Enhancers | AID 493056, 2011 | enhancement, % at 2 µM | TRHR cells, fluo-8 calcium fluorescence, EC20 TRH enhancement | Thyrotropin-releasing hormone receptor (Homo sapiens), P34981 | 360,000 compounds, 0.66% hits; in the data active = enhancement above about 30%; note: 0% is about no effect
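TRHR-expressing cells loaded with fluo-8 calcium dye were read kinetically (ex 480/em 530) during compound addition, then stimulated with an EC20 of TRH (10 nM final). Enhancement of the Gq-mediated intracellular calcium response was scored.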
D1 ag: Allosteric Agonists of the Human D1 Dopamine Receptor: qHTS | 360,000 compounds, 1% hits | D(1A) dopamine receptor (Homo sapiens), P21728 | activation, % at 2 µM | HEK293 T-REx D1 cells, calcium flux, agonist mode | AID 504660, 2011; note: 0% is about no effect
Target sequence (P21728 whole entry, looked up): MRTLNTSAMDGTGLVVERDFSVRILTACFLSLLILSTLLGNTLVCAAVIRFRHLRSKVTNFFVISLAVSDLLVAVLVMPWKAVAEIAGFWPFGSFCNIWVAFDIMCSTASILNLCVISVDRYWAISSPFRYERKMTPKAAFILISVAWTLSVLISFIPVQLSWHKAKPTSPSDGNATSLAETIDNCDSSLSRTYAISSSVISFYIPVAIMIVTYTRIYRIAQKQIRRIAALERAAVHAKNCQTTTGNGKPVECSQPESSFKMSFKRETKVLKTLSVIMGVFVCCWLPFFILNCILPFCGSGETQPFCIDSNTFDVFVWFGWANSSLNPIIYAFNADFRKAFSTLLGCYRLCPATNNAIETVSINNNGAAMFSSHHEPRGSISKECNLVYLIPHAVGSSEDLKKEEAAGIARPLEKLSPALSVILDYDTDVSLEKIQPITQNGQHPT
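Inducible HEK293 T-REx D1 cells, force-coupled to calcium signalling, were plated at 4000 cells/well with tetracycline and held overnight at 30 C. After no-wash calcium dye loading, compound-evoked calcium rise over 180 s flagged agonists.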
Epigenetic reg: Quantitative High-Throughput Screen for Regulators of Epigenetic Control | murine LDR cells, GFP reporter derepression, 30 h | Potency, µM (titrated, usually from 53.9 µM), for inactives: at the top dose GFP activation, actives largely listed as activators | 280,000 compounds, 0.2% hits; active = well fitted activation curve with a large enough effect; inconclusive = small, poorly fitted or top-dose-only effect; note: potency is the fitted concentration of half-maximal effect; % of control where 0% means no effect; nearly all actives have a fitted effect of over 60% in size
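Murine LDR cells carrying a silenced, genomically integrated CMV-driven GFP reporter were exposed to compound for 30 hours at 37 C. After PBS washes, GFP-positive cells (20–120 um objects) were counted by laser-scanning microplate cytometry.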
D1 PAM: Potentiators of Human D1 Dopamine Receptor: qHTS; HEK293 TREx D1 cells, calcium flux, dopamine EC20 potentiation; potentiation, % at 10 µM; 360,000 compounds, 0.036% hits; AID 504651, 2011; in the data active = potentiation above about 30%; note: 0% is about no effect
D1 antagonist: Antagonist of Human D 1 Dopamine Receptor: qHTS; HEK293 TREx D1 cells, calcium flux, dopamine EC80; active compounds read low; 360,000 compounds, 3.2% hits; activity change, negative = inhibition, % at 10 µM; in the data active = activity change below about -30%; note: % is set by controls: 0 for no effect and ±100 for the full control effect
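Using tetracycline-induced force-coupled D1 Hek293 cells and a calcium dye, signals were followed for 180 s after compound, then for 180 s after EC80 dopamine, to detect inhibitors.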
* marks the source's active call; other numbers are inactive results; ? = inconclusive; / = no result given; [ ] = dose if it differs, or a comment. A selection: hits, their analogues and other compounds. The true share with any hit is near 4.6%. Cut-off read from the data, not from the text of the source, unless noted: active = activation above about 30%; inactive = the rest.

SMILES	TRHR agonist	TRHR PAM	D1 ag	Epigenetic reg	D1 PAM	D1 antagonist
CCc1ccc(OC)c(S(=O)(=O)NCCOc2ccccc2)c1	-2	31*	4	-1%	-6	3
CC(=O)c1cc(-c2ccccc2)n(CCC(=O)Nc2ccc(C(C)C)cc2)c1C	5	-2	63*	-1%	-8	-20
CCCCCC(C(=O)O)C(C)CC(=O)NC1CCCCC1 (centres undefined)	0	38*	2	1%	0	-4
CCCCC(CC)CN=C(N)NC(N)=NCCCCCCN=C(N)NC(N)=NCC(CC)CCCC (centres undefined)	1	-7	2	7%	2	-75*
C=CCn1c(=O)c2ccc(C(=O)NCc3ccccc3)cc2n(Cc2ccc(C)cc2)c1=O	-2	3	-2	0%	-4	-30*
COc1ccc(C2(CCN=Cc3ccc(N(C)C)cc3)CCOC(C)(C)C2)cc1 (centres undefined)	-1	6	2	0%	-2	-78*
Cc1ccc(S(=O)(=O)c2nnn3c2nc(NCc2ccccc2Cl)c2sccc23)cc1	1	-8	4	-3%	-4	-1
O=S(=O)(/N=C(/Nc1ccccc1F)c1ccccc1)c1ccccc1	0	-4	2	-1%	-4	0
c1ccc(-c2nc(NC3CCCC3)c3ccccc3n2)cc1	1	-9	7	/	-1	12
O=C(CCC1CCN(C(=O)c2ccco2)CC1)NCc1ccc(F)cc1	0	-6	0	/	-15	-50*
COc1cccc(-c2nc(S(=O)(=O)c3ccc(Cl)cc3)c(NCc3ccccc3)o2)c1	0	13	0	-2%	-4	-4
CCCNC(=O)c1ccc2c(=O)c(O)c(-c3ccsc3)[nH]c2c1	4	3	9	1%	-5	-19
CCOc1ccc(C(=O)Nc2ccc(-c3nc4cc(CC)ccc4o3)cc2)cc1	0	2	3	-1%	-2	12
Cc1ccc(N(C)S(=O)(=O)c2ccc3c(c2)C(C)(C)C(=O)N3C)cc1C	0	-4	5	2%	-4	-19
O=C(CCNC(=O)Cn1ccc2ccccc2c1=O)NCCCN1CCN(c2ccc(F)cc2)CC1	0	18	1	-2%	-19	-51*
COC(=O)NC(c1ccccc1)C(C(=O)OC)C(=O)OC (centres undefined)	/	/	/	1%[10.1 µM]	/	/
CCCCN(Cc1ccccc1)S(=O)(=O)c1ccc2c(c1)CC(C)N2C(=O)CC (centres undefined)	-2	8	17	2%	-1	-6
O=C(CN1CCN(Cc2ccc3c(c2)OCO3)CC1)N1CCc2[nH]c3ccc(F)cc3c2C1	0	-1	34*	-1%	-1	-27
CCn1cc(CN2CCCC(CO)(Cc3ccc(F)cc3)C2)c2ccccc21 (centres undefined)	1	4	31*	/	-3	-17
CCN(c1ccccc1)S(=O)(=O)c1ccc(F)cc1	0	0	1	0%	-1	3
COc1ccc2nc(NC(=O)c3cc(=O)c4ccccc4o3)sc2c1	0	40*	1	-1%	4	8
CC(Oc1ccccc1)C(=O)N1CCN(Cc2cc(=O)n3nc(-c4ccccc4Cl)sc3n2)CC1 (centres undefined)	0	-4	0	2%	1	8
CC(C)C[C@@H](CN(C)N=O)N(C[C@H](Cc1ccccc1)N(CCc1ccccc1)N=O)N=O	1	-5	15	0%	-1	-2
C/C(=N\NC(=O)c1ccncc1)c1cc2ccccc2oc1=O	0	-1	4	0%	2	-34*
CC(C)CCNC(=O)C(=O)NCCC1=CCCCC1	0	0	2	9%	-3	-47*
SMILES	TRHR agonist	TRHR PAM	D1 ag	Epigenetic reg	D1 PAM	D1 antagonist
O=C(Nc1cccc(Cl)c1N1CCOCC1)c1cc([N+](=O)[O-])ccc1N1CCOCC1	-2	8	1	/	-1	21
C=CCn1c(C)cc(C(=O)CSc2nnc3c(Cl)cc(Cl)cn23)c1C	-1	-1	0	-4%	-7	-25
Cc1ccc(Sc2c(C(=O)Nc3ccc(F)cc3F)c(C(F)(F)F)nn2C)cc1	0	-4	10	0%	1	-23
CC(C)Cn1c(=S)[nH]c2cc(C(=O)NCc3ccccc3F)ccc2c1=O	0	-1	14	/	-6	-33*
CCOC(=O)c1ccc(NC(=O)N2CCOc3ccccc32)cc1	1	-8	9	1%	-5	-30*
COc1ccc(N2C(=O)CC(Nc3ccc(C(=O)O)cc3)C2=O)cc1OC (centres undefined)	1	-2	2	1%	2	12
O=c1[nH]c(CSc2nc3ccccc3[nH]2)nc2c1cnn2-c1ccccc1	0	1	16	2%	-6	-37*
Cc1ccc2nc(/C(C#N)=C/c3ccc(O)c(O)c3)[nH]c2c1	15	8	7	/	-3	-20
NCCC[C@@H](CC(=O)N[C@@H]1CCNC[C@H]1C(=O)N[C@H](CC(=O)N[C@@H](CCC(=O)O)CC(=O)O)Cc1ccccc1)NC(=O)C[C@H](Cc1ccccc1)NC(=O)[C@@H]1CNCC[C@H]1N	/	/	/	1%	/	/
COc1ccc(-c2noc(N3CCC(C(=O)NCc4ccc(F)cc4)CC3)n2)cc1	0	0	10	/	-10	-36*
CC(=O)OCC(=O)c1c[nH]c2ccccc12	1	-9	0	2%	-6	11
Cc1sc(NC(=O)c2ccccc2)c(C(c2ccccn2)N2CCN(CCO)CC2)c1C (centres undefined)	0	26	108*	-2%	-2	-5
CC(C)(C)SCCNC(=O)/C=C/c1cccc([N+](=O)[O-])c1	0	-1	6	1%	-1	2
CCc1ccc(N=C2NC(=O)/C(=C/c3cc(OC)c(O)c(OC)c3)S2)cc1	19	8	21	/	-2	1
N#CN/C(=N\S(=O)(=O)c1ccccc1)c1ccccc1	1	37*	4	/	-1	-1
O=[N+]([O-])c1ccc(S(=O)(=O)c2ccccc2)nc1	-1	-7	0	/	-14	-40*
Cc1ccc(C)c(Nc2nn3c(=O)c4ccc(C(=O)NCc5cccs5)cc4nc3s2)c1	0	8	2	0%	0	13
CC(=O)c1cccc(NC(=O)CSc2ccc(-c3ccco3)nn2)c1	0	-1	1	/	-9	-56*
O=C(CCC(=O)N1CCN(c2ccccc2F)CC1)N1CCN(c2ccccc2)CC1	0	11	9	/	-3	-61*
